HCMV antiviral: qHTS Assay for inhibitors of the human cytomegalovirus (HCMV); activity change, negative = inhibition, % at 57.5 µM; HFF cells, HCMV-luciferase reporter, 72 h; hits give low values; actives 4.5% (n = 410,000); AID 1259415, 2018; in the data active = activity change below about -60%; inconclusive = no clear call, values can overlap the other calls; inactive = above about -39%; note: % is set by controls: 0 for no effect and ±100 for the full control effect
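Compounds were evaluated in HFFs infected with an HCMV luciferase reporter virus (MOI 1 PFU/cell). Luciferase in lysates collected 72 h post infection served as the replication measure.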
Cycloheximide cs: Cycloheximide Counterscreen for Small Molecule Inhibitors of Shiga Toxin; actives 12% (n = 300,000); max response, %; cell reporter, cycloheximide protein synthesis inhibition counterscreen; AID 2314, 2010; in the data active = max response mostly above about 13%, no sharp cut-off; inactive = mostly below about 14%; note: read at 38.3 µM for the half of the compounds with a filed dose; 0% is about no effect
Shiga toxin inh: A qHTS for Small Molecule Inhibitors of Shiga Toxin; AID 2315, 2010; inhibition, % at 38.7 µM; Vero cells, Shiga toxin protein synthesis inhibition reporter; actives 9.2% (n = 290,000); in the data active = inhibition mostly above about 28%, no sharp cut-off; inactive = mostly below about 43%; note: 0% is about no effect
Pf growth 48h: Primary qHTS for delayed death inhibitors of the malarial parasite plastid, 48 hour incubation. P. falciparum luciferase growth in erythrocytes, 48 h. actives 5.9% (n = 310,000). Potency, µM (series often up to 28.7 µM), for the others: at the highest dose activity change, negative = inhibition, most hits filed as inhibitors. AID 504832, 2011; note: potency is the fitted concentration of half-maximal effect; % is set by controls: 0 for no effect and ±100 for the full control effect
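Read-out is firefly luciferase luminescence from an integrated reporter in P. falciparum, so falling signal marks reduced parasite growth. Infected erythrocytes were at 2% hematocrit and 0.1% parasitemia (final) in Albumax-supplemented RPMI 1640.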
Pf growth 96h: Primary qHTS for delayed death inhibitors of the malarial parasite plastid, 96 hour incubation; actives 6.9% (n = 320,000); Potency, µM (doses to about 28.7 µM), for the others: at the highest dose activity change, negative = inhibition, most hits filed as inhibitors; P. falciparum luciferase reporter growth, 96 h; note: potency is the fitted concentration of half-maximal effect; % is set by controls: 0 for no effect and ±100 for the full control effect
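Erythrocytes infected with luciferase-expressing P. falciparum were dispensed at 2% hematocrit and 0.05% parasitemia (final), then incubated with compounds 96 hours at 37 C in 5% CO2. Luminescence after detection reagent addition reported growth.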
* marks the source's active call; other numbers are inactive results; i = inactive; ? = inconclusive; . = no result given; [ ] = remark or other dose. Rows were chosen to be rich in hits. Some 20% of all compounds tested hit in one or more screens of this group. Unless noted, calls come from the whole dose curve; as a rule, active = well fitted inhibition curve with a large enough effect; inconclusive = small, poorly fitted or top-dose-only effect, or another doubt; inactive = no such curve, though single readings can be large or run the other way.

SMILES	HCMV antiviral	Cycloheximide cs	Shiga toxin inh	Pf growth 48h	Pf growth 96h
Cc1ccc(C)c(NC(=O)Cn2nnc(C(=O)NCc3cccs3)c2N)c1	-1	1	-16	1%	0%
CC(=O)c1ccc(N2CCN(C(=S)Nc3ccccc3)CC2)cc1	17	-2	-4	?	?
O=C(CCNS(=O)(=O)c1ccccc1F)NC1CCCCCC1	20	.	.	-10%	18%
CC1(C(=O)NS(=O)(=O)c2ccc(F)cc2F)CCN1C(=O)c1ccccc1 (centres undefined)	-3	.	.	.	.
CCNC(=O)COC(=O)c1cc(-c2ccc(OC)cc2)nc2ccccc12	-28	1	-18	22%	57%
CN(C)c1ccc(C(=S)N2CCCCCC2)cc1	-20	20	20	.	38%
CCOc1ccc2nc(NC(=O)C3CCN(C(=O)c4ccco4)CC3)sc2c1	6	27*	74*	-13%	73%
COc1cccc(C(=O)Nc2ccc3nc(SCc4ccc(C)cc4)sc3c2)c1	-19	.	.	.	.
Cc1cccc(NC(=O)c2cn(-c3ccccc3)nc2-c2ccccc2)c1	-4	13*	27	-8%	13µM*
O=C(CCn1nnc2ccccc21)Nc1nnc(Cc2ccc(F)cc2)s1	50	10	3	-5%	.
COc1ccc(NC(=O)CCCNC(=O)c2ccc(Cl)cc2)cc1S(=O)(=O)N1CCOCC1	28	.	.	.	.
CCOc1ccc(-n2cc(C(=O)NC(C)C)c3cc(OC)c(OC)cc3c2=O)cc1	19	5	24	?	.
COc1ccc(-c2nnc(NC(=O)c3ccc(S(=O)(=O)N4COCC4(C)C)cc3)o2)cc1	-62*	-6	-6	12µM*	-5%
C/C(=N\O)c1ccc2c3ccccc3n(C)c2c1	56	46*	105*	101%	-24%
O=C(CCN1C(=O)c2cccc3cccc(c23)C1=O)N1CCOCC1	6	26*	94*	204%	?
COc1ccccc1C(O)(C(=O)NNc1cccc(C)c1)c1ccccc1OC	-11	-1	-10	21%	2.6µM*
CCC[C@H]1C[C@H](C(=O)NC(C(C)Cl)C2O[C@@H](SC)C(OP(=O)(O)O)[C@@H](O)[C@@H]2O)N(C)C1 (some centres undefined)	.	-7	-5	.	.
Cc1ccc(C(=O)NCC(=O)OCc2csc(-c3ccccc3)n2)cc1	7	36*	70*	1%	1%
Cc1ccc(/C=C2\SC(=S)N(CCC(=O)NCCCN3CCOCC3)C2=O)cc1	8	14	25	-25%	?
Cc1cn2c(=O)cc(COC(=O)COc3ccccc3C)nc2s1	8	.	.	.	.
CC(C)CCNC(=O)CN(C(=O)CCC(=O)Nc1nccs1)c1ccc2c(c1)OCCO2	?	35*	68*	64%	3%
Cc1c(C)c2c(cc(C)c3c(-c4ccc(Br)cc4)coc32)oc1=O	-16	.	.	.	.
CCOC(=O)c1ccc(NC(=O)C(CC)(CC)C(=O)OCC)cc1	47	-5	-10	8.3µM*	.
CS(=O)(=O)N(CC(=O)NC1CCCC1)Cc1ccc(Cl)cc1	3	-2	-7	.	-18%
Cc1cccc(C)c1NC(=O)/C(C#N)=C/c1ccc(-c2ccc(C(=O)O)cc2)o1	29	21*	70*	74%	22%
SMILES	HCMV antiviral	Cycloheximide cs	Shiga toxin inh	Pf growth 48h	Pf growth 96h
O=C(c1ccccc1)c1cc([N+](=O)[O-])ccc1N1CCOCC1	?	-5	-8	-15%	?
Cc1ccc(CNC(=O)CSc2c(C(C)C)cnc3c2c(=O)n(C)c(=O)n3C)cc1	-39	.	.	.	.
Cc1cccc(COCC(Cc2ccccc2)N2CCN(C(=O)c3cccc(Cl)c3)CCC2=O)c1 (centres undefined)	3	-3	-17	?	12µM*
COc1ccc(Cc2nc3c4c(ncn3n2)Oc2c(ccc3ccccc23)C4c2ccc(OC)c(OC)c2)cc1 (centres undefined)	?	-3	3	2.6µM*	1.9µM*
CCCNC(=O)c1ccc(Cn2cc(-c3ccc(C)cc3)ncc2=O)cc1	8	.	.	.	.
CN(C)S(=O)(=O)c1cccc(C(=O)Nc2ccc(S(=O)(=O)N3CCCC3)cc2)c1	-20	-2	-4	12µM*	?
N/C(=N\OC(=O)c1ccc([N+](=O)[O-])cc1Cl)c1ccccn1	-72*	14*	32	117%	?
COc1ccc(NC(=O)NCc2ccccn2)cc1OC	-8	0	12	-11%	3%[5.75 µM]
Oc1ccc(Nc2nc(-c3ccc(O)cc3)cs2)cc1	12	54*	80*	-50%	-23%
COc1ccc(-c2cn3cccnc3n2)cc1NC(=O)c1cccs1	20	-8	-12	3%	12µM*
COc1cc(C)ccc1OCCSc1nnc(-c2ccc(C)cc2)o1	-8	.	.	.	.
COc1cccc(NC(=O)c2ccc3nc(Cc4ccccc4)oc3c2)c1	-94*	.	.	.	.
COc1ccc(CN=C(Nc2ccccc2)SC2CC(=O)NC2=O)cc1 (centres undefined)	-13	44*	143*	?	18%
COc1cccc(-c2nnc(SCC(=O)OC(C)C)n2Cc2ccco2)c1	?	-5	-15	-3%	7.4µM*
CC(C)(O)C#Cc1ccccc1C(=O)NC(CC(N)=O)C(=O)O (centres undefined)	8	-2	9	3%	.
COc1ccc(N2C(=O)C(C)(C)C2c2c(O)ccc3ccccc23)cc1 (centres undefined)	-4	-2	-3	8.3µM*	-2%
COc1ccc(CN2C(=O)c3ccccc3C(/C=N/OCc3ccc(Cl)cc3)C2=O)cc1 (centres undefined)	-25	-1	-6	?	?
COc1ccc(CC(=O)O/N=C(\N)c2ccc(C)cc2)cc1	142	47*	118*	56%	59%
CCC(=O)Nc1nnc(SCc2cccc(F)c2)s1	-15	9	32	16%	30%
CCSc1nnc(NC(=O)CSc2nc3c(c(=O)n2C)SC(C)C3)s1 (centres undefined)	-85*	0	-8	12µM*	0%
CC(=O)c1ccc(S(=O)(=O)N2CCN(c3nc(-c4cccnc4)nc4ccccc34)CC2)cc1	29	.	.	8.3µM*	?
CSc1ccccc1-c1nnc(-c2ccc(Cl)cc2Cl)o1	42	24	30	54%	141%
Clc1ccc(Cc2nc(-c3ccncc3)no2)cc1	7	17*	38	?	-8%
CCc1cc(=O)oc2cc(OCC(=O)N(CC)CC)c(Cl)cc12	-38	5	3	.	10µM*
N/C(=N\OC(=O)COc1ccc(Cl)cc1Br)c1ccncc1	-9	64*	137*	i	108%
CCCc1cc(=O)[nH]c(Nc2ccccc2O)n1	24	.	.	.	.
